# The supplement of paper PMC8728848
# About 410 targets per protein were measured; listed, in parts, are those with the strongest signals and a random draw of the rest.
# Assays:
# Assay in all cases: glycan array binding signal (z-score within array); higher = stronger binding
# Conditions in all cases: glycan notation: IUPAC condensed, linker removed
# [1] = molecular target: Fuc(a1-2)Gal(b1-3)GlcNAc(b1-2)Man(a1-3)[Fuc(a1-2)Gal(b1-3)GlcNAc(b1-2)Man(a1-6)]Man(b1-4)GlcNAc(b1-4)GlcNAc
# Procedure, shortened: (§1)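 Negative Z-scores can be read as non-binding. The Z-score is calculated within each array and then averaged across arrays of one protein sequence at different concentrations or buffers and across linkers. Arrays, 3228 in all, were curated from the Consortium for Functional Glycomics database and kept only where the protein sequence was available.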
# [2] = molecular target: Fuc(a1-2)Gal(b1-4)GlcNAc(b1-3)GalNAc
# Procedure, shortened: as §1
# [3] = molecular target: Fuc(a1-2)[GalNAc(a1-3)]Gal(b1-4)[Fuc(a1-3)]GlcNAc(b1-3)GalNAc
# Procedure, shortened: as §1
# Fuc(a1-3)GlcNAc = molecular target: Fuc(a1-3)GlcNAc
# Procedure, shortened: as §1
# Gal(a1-2)Gal = molecular target: Gal(a1-2)Gal
# Procedure, shortened: as §1
# [4] = molecular target: Gal(a1-3)Gal(b1-3)GlcNAc(b1-2)Man(a1-3)[Gal(a1-3)Gal(b1-3)GlcNAc(b1-2)Man(a1-6)]Man(b1-4)GlcNAc(b1-4)GlcNAc
# Procedure, shortened: as §1
# [5] = molecular target: Gal(a1-3)Gal(b1-3)[Fuc(a1-4)]GlcNAc(b1-2)Man(a1-3)[Gal(a1-3)Gal(b1-3)[Fuc(a1-4)]GlcNAc(b1-2)Man(a1-6)]Man(b1-4)GlcNAc(b1-4)GlcNAc
# Procedure, shortened: as §1
# [6] = molecular target: Gal(a1-3)Gal(b1-4)GlcNAc(b1-3)GalNAc
# Procedure, shortened: as §1
# [7] = molecular target: Gal(a1-3)Gal(b1-4)[Fuc(a1-3)]GlcNAc
# Procedure, shortened: as §1
# Gal(b1-3)Gal = molecular target: Gal(b1-3)Gal
# Procedure, shortened: as §1
# Gal(b1-3)Gal(b1-4)GlcNAc = molecular target: Gal(b1-3)Gal(b1-4)GlcNAc
# Procedure, shortened: as §1
# Gal(b1-3)GalNAc = molecular target: Gal(b1-3)GalNAc
# Procedure, shortened: as §1
# [8] = molecular target: Gal(b1-3)GalNAc(a1-3)[Fuc(a1-2)]Gal(b1-4)Glc
# Procedure, shortened: as §1
# [9] = molecular target: Gal(b1-3)GalNAc(a1-3)[Fuc(a1-2)]Gal(b1-4)GlcNAc
# Procedure, shortened: as §1
# Gal(b1-3)GalNAc(b1-3)Gal = molecular target: Gal(b1-3)GalNAc(b1-3)Gal
# Procedure, shortened: as §1
# [10] = molecular target: Gal(b1-3)GalNAc(b1-4)Gal(b1-4)Glc
# Procedure, shortened: as §1
# [11] = molecular target: Gal(b1-3)GlcNAc(b1-2)[Gal(b1-3)GlcNAc(b1-6)]Man(a1-6)[Gal(b1-3)GlcNAc(b1-2)Man(a1-3)]Man(b1-4)GlcNAc(b1-4)GlcNAc
# Procedure, shortened: as §1
# [12] = molecular target: Gal(b1-3)GlcNAc(b1-3)Gal(b1-4)GlcNAc(b1-2)Man(a1-3)[Gal(b1-3)GlcNAc(b1-3)Gal(b1-4)GlcNAc(b1-2)Man(a1-6)]Man(b1-4)GlcNAc(b1-4)GlcNAc
# Procedure, shortened: as §1
# [13] = molecular target: Gal(b1-3)GlcNAc(b1-3)Gal(b1-4)GlcNAc(b1-6)[Gal(b1-3)GlcNAc(b1-3)]Gal(b1-4)Glc
# Procedure, shortened: as §1
# [14] = molecular target: Gal(b1-3)GlcNAc(b1-6)Gal(b1-4)GlcNAc
# Procedure, shortened: as §1
# [15] = molecular target: Gal(b1-3)[Fuc(a1-4)]GlcNAc(b1-3)Gal(b1-3)[Fuc(a1-4)]GlcNAc
# Procedure, shortened: as §1
# [16] = molecular target: Gal(b1-3)[Neu5Ac(a2-6)]GalNAc
# Procedure, shortened: as §1
# Gal(b1-4)Glc = molecular target: Gal(b1-4)Glc
# Procedure, shortened: as §1
# Gal(b1-4)GlcNAc = molecular target: Gal(b1-4)GlcNAc
# Procedure, shortened: as §1
# [17] = molecular target: Gal(b1-4)GlcNAc(b1-3)Gal(b1-4)GlcNAc(b1-2)Man(a1-3)[Gal(b1-4)GlcNAc(b1-3)Gal(b1-4)GlcNAc(b1-2)Man(a1-6)]Man(b1-4)GlcNAc(b1-4)GlcNAc
# Procedure, shortened: as §1
# [18] = molecular target: Gal(b1-4)GlcNAc(b1-3)Gal(b1-4)GlcNAc(b1-2)Man(a1-3)[Gal(b1-4)GlcNAc(b1-3)Gal(b1-4)GlcNAc(b1-2)Man(a1-6)]Man(b1-4)GlcNAc(b1-4)[Fuc(a1-6)]GlcNAc
# Procedure, shortened: as §1
binder,measurement,setting,value
"CFEM-PPm (Pichia pastoris), F2QPV1 (protein) AVATPPACLLACAAEVVKESSDCDALNNIQCICENEGSAIHACLESTCPDGLSSTALQSFEDVCE",glycan array binding signal (z-score),[1],-0.289
same,glycan array binding signal (z-score),[2],1.77
same,glycan array binding signal (z-score),[3],3.4
same,glycan array binding signal (z-score),Fuc(a1-3)GlcNAc,-0.301
same,glycan array binding signal (z-score),Gal(a1-2)Gal,-0.447
same,glycan array binding signal (z-score),[4],0.425
same,glycan array binding signal (z-score),[5],-0.006
same,glycan array binding signal (z-score),[6],-0.284
same,glycan array binding signal (z-score),[7],-0.203
same,glycan array binding signal (z-score),Gal(b1-3)Gal,5.41
same,glycan array binding signal (z-score),Gal(b1-3)Gal(b1-4)GlcNAc,6.22
same,glycan array binding signal (z-score),Gal(b1-3)GalNAc,3.57
same,glycan array binding signal (z-score),[8],0.271
same,glycan array binding signal (z-score),[9],0.224
same,glycan array binding signal (z-score),Gal(b1-3)GalNAc(b1-3)Gal,5.7
same,glycan array binding signal (z-score),[10],14.7
same,glycan array binding signal (z-score),[11],-0.203
same,glycan array binding signal (z-score),[12],-0.305
same,glycan array binding signal (z-score),[13],-0.017
same,glycan array binding signal (z-score),[14],-0.102
same,glycan array binding signal (z-score),[15],-0.034
same,glycan array binding signal (z-score),[16],7.18
same,glycan array binding signal (z-score),Gal(b1-4)Glc,-0.356
same,glycan array binding signal (z-score),Gal(b1-4)GlcNAc,-0.105
same,glycan array binding signal (z-score),[17],1.53
same,glycan array binding signal (z-score),[18],-0.026
